# Assay results reported in the supplement of paper PMC10338343.
# ± gives the standard deviation. The full ranking holds about 6,600 sequences; the median of “pre-steady-state target cleavage rate” is about 0.07, and the highest 2% start at about 0.72. The list comes from a sample in which the highest values are over-represented; it also holds similar and randomly drawn sequences.
# Tested on: MIWI (PIWIL1) piRISC loaded with Kctd7 piRNA (30 nt)
# Assay: pre-steady-state target cleavage rate (min^-1); MIWI and MILI are mouse PIWI proteins and EfPiwi is from a freshwater sponge; tags in brackets are library labels; higher = faster piRNA-guided slicing of the target
# Conditions: guide: Kctd7 piRNA 5'p-UGUUAAUCUCUCAGAGAAGGUGACAGUGAU; auxiliary factor: 500 nM mouse GTSF1
# Procedure: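 Cleave-'n-Seq: a library of target RNAs (target site embedded in constant flanks, ACAGCATTCCGCGTTAGTGATATCCG... 5' flank; DNA-blocked outside the site) at 0.1 nM was incubated with 1 nM active mouse MILI or MIWI piRISC (synthetic 5'-monophosphorylated piRNA guide) with or without 500 nM mouse GTSF1 at 33 °C for 1 min to 16 h. Uncleaved targets were sequenced and normalised to non-target controls, and the pooled three trials were fitted to a burst-and-steady-state model to give the pre-steady-state cleavage rate (min^-1; k3 is constrained to at most 1e-4). Sequence is the target site only; target names encode pairing extent (gX:gY) and contiguous / 1-mismatch / 2-mismatch / bulge geometry. Fits with R² ≤ 0 are excluded.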
row,Sequence,pre-steady-state target cleavage rate
1,UAGACUGUCAGCUUCUCUGAGAGUUUAACA,0.0686 ± 0.011
2,UAGUGAGUGACCUUCUCAGAGAGAUUAACA,0.226 ± 0.026
3,UUGUGUGUCACCUUCUCUGAGAGAUUAACA,0.571 ± 0.025
4,AUCACUGUCACCGUUCUCUGAGAGAUUAACA,0.774 ± 0.052
5,UUCACUGUCACUUUCUCUGAGAGAUUAACA,0.691 ± 0.026
6,AUAACUGUCACCUUCUCUGAGAGAUUAACA,0.675 ± 0.03
7,UUCUCUGUCACCUUCUCUGAGAGUUUAACA,0.517 ± 0.07
8,UUCACUGUACCUUCUCUGAGAGAUUAACA,0.712 ± 0.036
9,UACACUGUUACCUUCUCUGAGAGAUUAACA,0.441 ± 0.024
10,UAGACUGUCACCUUCUCUCAGAGUUUAACA,0.0473 ± 0.0063
11,UAGACUCACACCUUCUCUGAGAGAUAUUGA,0.0233 ± 0.0066
12,UAGUCUGUCACCUUCUCUGAGACAUUAUCA,0.0172 ± 0.0056
13,UUCAGUGUCACCUUCUCUGAGAGAUAAACA,0.264 ± 0.033
14,UAGUGACAGUGCUUCGCUGAGAGAUUAACA,0.00389 ± 0.0031
15,AUCACUGACACCAUCUCUGAGAGAUUAACA,0.603 ± 0.037
16,UACACUAGUCACCUUCUCUGAGAGAUUAACA,0.663 ± 0.029
17,UUGACUGUCACCUUCUCUGUGAGAUUAACA,0.267 ± 0.011
18,UACACGUCACCUUCUCUGAGAGAUUAACA,0.737 ± 0.043
19,UAGUGACACACCUUCUCUGAUAGAUUAACA,0.714 ± 0.054
20,UAGUGACACACCUUCACUGAGACAUUAACA,0.17 ± 0.029
21,UAGUGUGUCACCUUCUCUGACUCAUUUUGA,0.0047 ± 0.0045
22,UUCACUGUCUCCUUCUCUGAGAGAUUAUGA,0.122 ± 0.034
23,UACCCUGUCACCUUCUCUGAGAGAUUAACA,0.638 ± 0.034
24,UACACUGUCACCUUUCUCUGAGAGAUUAACA,0.575 ± 0.029

row,Sequence,pre-steady-state target cleavage rate
1,AUCACUGUCACCUUCUCUGAGAGUAAAACA,0.125 ± 0.024
2,AAUCACUGUCACCUUCUCUGAGAGAUUAACA,0.81 ± 0.043
3,UUCACUGUCUCGUUCUCUGAGAGAUUAACA,0.631 ± 0.035
4,UAGUGACAGACCUUACUCUGAGAGAUUAACA,0.0198 ± 0.0041
5,UUCAGACUCACCUUCUCUGAGAGAUUAACA,0.472 ± 0.035
6,UAGACUGUCACGUUCUCUGAGAGAUUAACA,0.671 ± 0.042
7,UAGUCUGUCACCUUCACUGAGAGAUUAACA,0.39 ± 0.02
8,AUCACUGUCACCUUCUCUGAGAGAAUUAACA,0.738 ± 0.13
9,UUCACUGUCACGUUCUCUCAGAGAUUAACA,0.0729 ± 0.0078
10,UAGUGUGUCACCUACUCUCAGAGAUUAACA,0.0454 ± 0.009
11,AUCACUGUCACCUUUUCUGAGAGAUUAACA,0.748 ± 0.029
12,AUCGCUGUCACCUUCUCUGAGAGAUUAACA,0.825 ± 0.042
13,UAGUGACUCACGUUCUCUGAGAGAUAAACA,0.119 ± 0.022
14,AUCACUGCUCACCUUCUCUGAGAGAUUAACA,0.8 ± 0.051
15,UACACUGUCACCUUGUCUGAGAGAUUAACA,0.355 ± 0.042
16,UACACUCUCACCAUCUCUGAGAGAUUAACA,0.406 ± 0.028
17,UAGUGACAGCCCUUCUCUGAGAGAUUAACA,0.184 ± 0.019
18,UAGUGUGUCACCAUCUCUGAGAGAUUAACA,0.609 ± 0.037
19,AUCUCUGUCACCUUCUCUGAGAGAUUUUGA,0.191 ± 0.042
20,AUCUCUGUCACCUUCUCUGAGAGAUUAACA,0.713 ± 0.032
21,UAGUGACAGUGCUUCUCUGAGAGUUUAACA,0.00896 ± 0.0024
22,UACACUGGCACCUUCUCUGAGAGAUUAACA,0.453 ± 0.12
23,UACACUGUCACCUUCUCUGAGAGUUUAUCA,0.137 ± 0.041
24,UUCUGUGUCACCUUCUCUGAGAGAUUAACA,0.224 ± 0.022

row,Sequence,pre-steady-state target cleavage rate
1,UAGACUGUCACACUUCUCUGAGAGAUUAACA,0.607 ± 0.04
2,UAGAGUGUCACCUACUCUGAGAGAUUAACA,0.765 ± 0.042
3,UAGUGACAGACCCUUCUCUGAGAGAUUAACA,0.0893 ± 0.016
4,UAGACUGUCAGCUUCUCUGAGAGAUUAUCA,0.171 ± 0.024
5,ACACUGUCACCUUCUCUGAGAGAUUAACA,0.772 ± 0.044
6,UACACAGUCACCAUCUCUGAGAGAUUAACA,0.833 ± 0.045
7,AUCACUGUCACCUGUCUCUGAGAGAUUAACA,0.651 ± 0.038
8,AUCUCUGUCACCUUCUCAGAGAGAUUAACA,0.245 ± 0.024
9,UUCACUGUCACCUUGUCUGAGAGUUUAACA,0.422 ± 0.077
10,UACAGUGUCACCUUCUGUGAGAGAUUAACA,0.662 ± 0.028
11,UACACUGUCGCCUUCUCUGAGAGAUUAACA,0.708 ± 0.042
12,UAGACUGUCACCUUGUCUGAGAGAUUUACA,0.659 ± 0.12
13,UAGAGACUCACCUUCUCUGAGAGAUUAUGA,0.0764 ± 0.014
14,UACACUGUCACCUUCUCUGAGAGAUUAACG [g2:g28:cont:t1G],0.566 ± 0.047
15,UACACUGUCACCUUCUCAGAGAGAAUAACA,0.076 ± 0.021
16,UAGUGACUGACCUUCUCUGAGAGAUUAUGA,0.00985 ± 0.0048
17,UUCUCUGUCACCUUCUCUGAGAGAUUAACA,0.585 ± 0.031
18,ACUCACUGUCACCUUCUCUGAGAGAUUAACA,0.781 ± 0.054
19,UAGACUGUCACCUUGUCUGAGAGAUUUUGA,0.234 ± 0.066
20,AUCACUCUCACCUUCUCUGAGAGAUUAACA,0.551 ± 0.029
21,UUCACUGUACACCUUCUCUGAGAGAUUAACA,0.655 ± 0.033
22,UUCACUGUCACCUUCUCUGAGAGAUUAACA [g2:g29:cont:t1A],0.717 ± 0.03
23,UACACUGUGACCUUGUCUGAGAGAUUAACA,0.0711 ± 0.013
24,AUCACAGUCACGUUCUCUGAGAGAUUAACA,0.737 ± 0.026

row,Sequence,pre-steady-state target cleavage rate
1,UAGUCUGUCACCAUCUCUGAGAGAUAAACA,0.246 ± 0.025
2,UAGUCUGUCACCUUCUCUGAGUGAUUAUCA,0.015 ± 0.0044
3,UAGUGUGUCACGAACUCUGAGAGAUUAACA,0.0752 ± 0.0083
4,UUCCUGUCACCUUCUCUGAGAGAUUAACA,0.633 ± 0.037
5,AUCACUGUCACGUUCUCUCAGAGAUUAACA,0.0868 ± 0.0082
6,UACACAGUCACCUUCUCUGAGAGAUUAACA,0.589 ± 0.038
7,UAGUGACUCACCUUCUCUGAGAGGAUUAACA,0.172 ± 0.015
8,UUCACAGUCACCUUCUCUGAGAGAUUAAGA,0.137 ± 0.027
9,AUCACUGGCACCUUCUCUGAGAGAUUAACA,0.724 ± 0.17
10,UAGACUGUGACCAUCUCUGAGAGAUUAACA,0.359 ± 0.025
11,UUCACUCACACCUUCUCUGAGAGAUUAAGA,0.0618 ± 0.011
12,UUGACUGUCACCUUCUCUGAGAGAUUAAGA,0.257 ± 0.034
13,UUCACUGUCUCCUUCACUGAGAGAUUAACA,0.393 ± 0.032
14,UACUCUGUCACCUUCUCUGAGAGUUUAACA,0.781 ± 0.098
15,AUCACUGUCACCUUCUUCUGAGAGAUUAACA,0.212 ± 0.046
16,UAGUGACAGUGCAUUCUCUGAGAGAUUAACA,0.0141 ± 0.0028
17,UUCACUCUCACCUUCUCUGAGAGAUUAACA,0.54 ± 0.028
18,UUCUCUGUCACCUUCACUGAGAGAUUAACA,0.392 ± 0.021
19,CUCACUGUCACCUUCUCUGAGAGAUUAACA,0.714 ± 0.031
20,UUCACUGUCACCUUACUCUGAGAGAUUAACA,0.522 ± 0.026
21,UAGACUGUCUCCUUCUCUGAGAGAUUAACA,0.662 ± 0.04
22,AUCACUGUCACGUUCUCUGAGAGAUUAACA,0.821 ± 0.043
23,UUCACUGUCGCCUUCUCUGAGAGAUUAACA,0.665 ± 0.043
24,GUCACUGUCACCUUCUCUGAGAGAUUAACA,0.763 ± 0.04
